# Changes are numbered by the printed parent chain.
# Legend:
# Assay in all cases: PBM; 200 nM protein, PBS
# Settings in all cases: dsDNA, one strand shown
# SIX6 [1] = target: T1, SIX6 (Homo sapiens, UniProt O95475 114-200, L167I)
# T1 sequence: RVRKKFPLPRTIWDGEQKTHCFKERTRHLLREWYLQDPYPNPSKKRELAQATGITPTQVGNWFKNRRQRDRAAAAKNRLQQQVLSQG
# SIX6 [2] = target: T2, SIX6 (Homo sapiens, UniProt O95475 114-200, T165P)
# T2 sequence: T1 sequence with T52P, I54L
# SIX6 [3] = target: T3, SIX6 (Homo sapiens, UniProt O95475 114-200, L167M)
# T3 sequence: T1 sequence with I54M
# SIX6 [4] = target: T4, SIX6 (Homo sapiens, UniProt O95475 114-200, T165G)
# T4 sequence: T1 sequence with T52G, I54L
# SIX6 [5] = target: T5, SIX6 (Homo sapiens, UniProt O95475 114-200, T139Q)
# T5 sequence: T1 sequence with T26Q, I54L
# SIX6 [6] = target: T6, SIX6 (Homo sapiens, UniProt O95475 114-200, L167V)
# T6 sequence: T1 sequence with I54V
# SIX6 [7] = target: T7, SIX6 (Homo sapiens, UniProt O95475 114-200, T165I)
# T7 sequence: T1 sequence with T52I, I54L
Sequence,binding signal (SIX6 [1]),binding signal (SIX6 [2]),binding signal (SIX6 [3]),binding signal (SIX6 [4]),binding signal (SIX6 [5]),binding signal (SIX6 [6]),binding signal (SIX6 [7])
CCCGGCGG,"9.11 upbm affinity estimate (log intensity, higher = more binding, comparable within an allelic series)","8.96 upbm affinity estimate (log intensity, higher = more binding, comparable within an allelic series)","9 upbm affinity estimate (log intensity, higher = more binding, comparable within an allelic series)","9.14 upbm affinity estimate (log intensity, higher = more binding, comparable within an allelic series)","9.18 upbm affinity estimate (log intensity, higher = more binding, comparable within an allelic series)","9.07 upbm affinity estimate (log intensity, higher = more binding, comparable within an allelic series)","9.08 upbm affinity estimate (log intensity, higher = more binding, comparable within an allelic series)"
CGGCGCCG,"8.88 upbm affinity estimate (log intensity, higher = more binding, comparable within an allelic series)","9.09 upbm affinity estimate (log intensity, higher = more binding, comparable within an allelic series)","8.86 upbm affinity estimate (log intensity, higher = more binding, comparable within an allelic series)","8.96 upbm affinity estimate (log intensity, higher = more binding, comparable within an allelic series)","8.91 upbm affinity estimate (log intensity, higher = more binding, comparable within an allelic series)","8.85 upbm affinity estimate (log intensity, higher = more binding, comparable within an allelic series)","8.84 upbm affinity estimate (log intensity, higher = more binding, comparable within an allelic series)"
